Experiment [1] deals with Mitogen-activated protein kinase 3 (Homo sapiens) (UniProt P27361). The conditions noted are these: at 1 µM.
Experiment [2] has as its target SRSF protein kinase 3 (Homo sapiens) (UniProt Q9UPE1). Conditions: at 0.1 µM.
Experiment [3] has the same target. Conditions: at 1 µM.
For experiment [4], the target named is SRSF protein kinase 1 (Homo sapiens) (UniProt Q96SB4). The conditions noted are these: at 0.1 µM.
Experiment [5] shares this target. The conditions noted are these: at 1 µM.
The target in experiment [6] is Phosphatidylinositol 4,5-bisphosphate 3-kinase catalytic subunit alpha isoform (Homo sapiens) (UniProt P42336). The conditions noted are these: at 0.1 µM.
The target is the same in experiment [7]. Conditions: at 1 µM.
Experiment [8] deals with T1, Phosphatidylinositol 4,5-bisphosphate 3-kinase catalytic subunit delta isoform (Homo sapiens) (UniProt O00329).
T1 sequence (whole entry): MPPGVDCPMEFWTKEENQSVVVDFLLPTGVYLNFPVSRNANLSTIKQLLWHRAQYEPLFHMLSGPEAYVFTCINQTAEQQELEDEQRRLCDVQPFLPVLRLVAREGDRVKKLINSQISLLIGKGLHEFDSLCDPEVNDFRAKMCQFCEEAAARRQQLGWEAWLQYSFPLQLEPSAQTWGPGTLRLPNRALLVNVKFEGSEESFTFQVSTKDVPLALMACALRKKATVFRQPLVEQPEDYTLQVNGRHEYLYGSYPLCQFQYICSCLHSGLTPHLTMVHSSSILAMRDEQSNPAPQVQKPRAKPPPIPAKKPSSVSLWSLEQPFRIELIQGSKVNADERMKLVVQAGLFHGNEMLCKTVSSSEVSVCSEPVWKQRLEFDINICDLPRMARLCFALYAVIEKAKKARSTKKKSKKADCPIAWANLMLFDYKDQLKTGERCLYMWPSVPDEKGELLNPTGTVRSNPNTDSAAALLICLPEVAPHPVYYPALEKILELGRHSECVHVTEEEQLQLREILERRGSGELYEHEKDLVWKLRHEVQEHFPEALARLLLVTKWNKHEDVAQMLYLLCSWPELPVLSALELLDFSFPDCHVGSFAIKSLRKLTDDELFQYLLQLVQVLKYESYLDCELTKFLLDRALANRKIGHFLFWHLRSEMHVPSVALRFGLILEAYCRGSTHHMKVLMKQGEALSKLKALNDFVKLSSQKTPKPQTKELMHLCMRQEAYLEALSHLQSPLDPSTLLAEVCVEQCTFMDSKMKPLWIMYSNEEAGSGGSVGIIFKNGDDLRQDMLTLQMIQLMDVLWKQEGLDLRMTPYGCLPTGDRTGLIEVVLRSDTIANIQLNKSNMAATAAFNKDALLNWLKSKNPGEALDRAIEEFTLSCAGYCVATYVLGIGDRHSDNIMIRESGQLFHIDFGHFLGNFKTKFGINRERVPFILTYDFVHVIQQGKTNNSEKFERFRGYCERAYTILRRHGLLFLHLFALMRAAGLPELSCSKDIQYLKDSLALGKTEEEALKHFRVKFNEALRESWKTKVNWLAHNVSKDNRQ
Conditions: at 0.1 µM.

For experiment [9], the target named is T1, Phosphatidylinositol 4,5-bisphosphate 3-kinase catalytic subunit delta isoform (Homo sapiens). The conditions noted are these: at 1 µM.
Experiment [10] concerns the target Phosphatidylinositol 4-kinase beta (Homo sapiens) (UniProt Q9UBF8). Conditions: at 0.1 µM.
Experiment [11] shares this target. Conditions: at 1 µM.
For experiment [12], the target named is Sphingosine kinase 1 (Homo sapiens) (UniProt Q9NYA1). The conditions noted are these: at 0.1 µM.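 Note: mean percent inhibition of SPHK1 activity, measured within the GSK PKIS screening panel.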
Experiment [13] deals with Mitogen-activated protein kinase 14 (Homo sapiens) (UniProt Q16539). Conditions: at 0.1 µM.
Experiment [14] has the same target. The conditions noted are these: at 1 µM.
Experiment [15] concerns the target Mitogen-activated protein kinase 11 (Homo sapiens) (UniProt Q15759). Conditions: at 0.1 µM.
The target is the same in experiment [16]. The conditions noted are these: at 1 µM.
For experiment [17], the target named is T2, Mitogen-activated protein kinase 13 (Homo sapiens) (UniProt O15264).
T2 sequence (whole entry): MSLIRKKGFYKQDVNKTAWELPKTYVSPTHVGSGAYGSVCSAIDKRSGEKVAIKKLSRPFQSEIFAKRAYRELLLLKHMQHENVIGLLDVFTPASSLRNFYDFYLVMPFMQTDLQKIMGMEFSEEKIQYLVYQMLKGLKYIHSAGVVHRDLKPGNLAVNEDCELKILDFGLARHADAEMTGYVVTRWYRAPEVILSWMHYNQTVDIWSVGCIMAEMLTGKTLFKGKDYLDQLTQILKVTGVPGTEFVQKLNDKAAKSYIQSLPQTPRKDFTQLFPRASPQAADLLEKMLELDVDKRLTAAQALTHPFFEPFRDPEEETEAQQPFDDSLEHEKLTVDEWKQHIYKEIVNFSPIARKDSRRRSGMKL
Conditions: at 0.1 µM.

In experiment [18] the target is T2, Mitogen-activated protein kinase 13 (Homo sapiens). The conditions noted are these: at 1 µM.
Experiment [19] deals with T3, Mitogen-activated protein kinase 12 (Homo sapiens) (UniProt P53778).
T3 sequence (whole entry): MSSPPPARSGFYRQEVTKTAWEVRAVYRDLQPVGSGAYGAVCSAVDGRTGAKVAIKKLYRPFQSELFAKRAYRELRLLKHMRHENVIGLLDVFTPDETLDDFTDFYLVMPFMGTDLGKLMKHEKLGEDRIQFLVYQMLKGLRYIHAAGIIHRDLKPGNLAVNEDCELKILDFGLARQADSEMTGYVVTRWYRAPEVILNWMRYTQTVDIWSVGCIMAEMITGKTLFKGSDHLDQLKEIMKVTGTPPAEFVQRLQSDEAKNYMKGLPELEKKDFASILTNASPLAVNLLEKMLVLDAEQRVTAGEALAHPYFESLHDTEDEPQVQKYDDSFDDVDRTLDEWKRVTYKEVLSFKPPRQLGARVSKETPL
Conditions: at 0.1 µM.

Experiment [20] concerns the target T3, Mitogen-activated protein kinase 12 (Homo sapiens). Conditions: at 1 µM.

Several values for one entry are separate records, joined by “and”; a condition that tells them apart may be missing. Equal values may be shown once.

Sequence of Mitogen-activated protein kinase 11 (Homo sapiens) (Q15759 whole entry): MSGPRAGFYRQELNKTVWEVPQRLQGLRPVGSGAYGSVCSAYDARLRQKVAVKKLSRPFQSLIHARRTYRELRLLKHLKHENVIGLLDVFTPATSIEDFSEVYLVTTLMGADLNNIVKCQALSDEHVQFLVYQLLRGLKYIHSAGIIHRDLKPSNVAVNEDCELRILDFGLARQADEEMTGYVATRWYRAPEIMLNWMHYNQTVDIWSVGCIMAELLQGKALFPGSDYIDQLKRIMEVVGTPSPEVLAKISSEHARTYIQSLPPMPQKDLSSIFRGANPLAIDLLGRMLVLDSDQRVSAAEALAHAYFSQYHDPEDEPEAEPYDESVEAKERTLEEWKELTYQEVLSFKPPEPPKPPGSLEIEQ
Sequence of SRSF protein kinase 1 (Homo sapiens) (Q96SB4 whole entry): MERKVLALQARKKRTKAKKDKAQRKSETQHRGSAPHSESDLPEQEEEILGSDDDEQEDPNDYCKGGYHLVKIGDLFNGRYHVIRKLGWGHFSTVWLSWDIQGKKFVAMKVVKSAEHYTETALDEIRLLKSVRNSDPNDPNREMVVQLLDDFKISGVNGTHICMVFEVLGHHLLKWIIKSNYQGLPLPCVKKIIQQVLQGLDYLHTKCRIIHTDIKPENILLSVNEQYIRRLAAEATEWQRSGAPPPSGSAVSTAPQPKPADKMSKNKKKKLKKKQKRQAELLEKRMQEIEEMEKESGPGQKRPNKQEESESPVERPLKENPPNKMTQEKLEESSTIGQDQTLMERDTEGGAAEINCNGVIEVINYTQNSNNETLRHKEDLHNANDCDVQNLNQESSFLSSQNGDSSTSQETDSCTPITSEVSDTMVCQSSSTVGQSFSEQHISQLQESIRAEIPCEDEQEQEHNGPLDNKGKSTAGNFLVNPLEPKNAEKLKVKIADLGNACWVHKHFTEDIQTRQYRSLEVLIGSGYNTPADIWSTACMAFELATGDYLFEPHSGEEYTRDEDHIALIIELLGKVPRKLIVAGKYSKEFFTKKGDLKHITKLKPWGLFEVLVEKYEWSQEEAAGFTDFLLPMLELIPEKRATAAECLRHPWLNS
Sequence of SRSF protein kinase 3 (Homo sapiens) (Q9UPE1 whole entry): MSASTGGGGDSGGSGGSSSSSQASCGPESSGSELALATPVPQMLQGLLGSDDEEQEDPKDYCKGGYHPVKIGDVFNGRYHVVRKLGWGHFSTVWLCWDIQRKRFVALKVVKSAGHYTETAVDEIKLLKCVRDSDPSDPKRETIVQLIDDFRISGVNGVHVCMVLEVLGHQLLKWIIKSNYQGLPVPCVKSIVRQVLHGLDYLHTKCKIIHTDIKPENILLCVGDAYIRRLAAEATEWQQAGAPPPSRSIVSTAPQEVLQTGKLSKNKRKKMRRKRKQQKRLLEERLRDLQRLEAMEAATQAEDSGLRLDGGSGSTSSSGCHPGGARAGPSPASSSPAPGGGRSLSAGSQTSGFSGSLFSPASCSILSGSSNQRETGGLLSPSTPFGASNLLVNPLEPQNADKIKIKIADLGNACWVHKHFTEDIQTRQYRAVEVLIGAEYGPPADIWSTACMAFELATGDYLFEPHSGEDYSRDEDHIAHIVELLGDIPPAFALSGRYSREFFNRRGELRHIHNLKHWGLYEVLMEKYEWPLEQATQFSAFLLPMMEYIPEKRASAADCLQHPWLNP
Sequence of Phosphatidylinositol 4,5-bisphosphate 3-kinase catalytic subunit alpha isoform (Homo sapiens) (P42336 whole entry, canonical isoform): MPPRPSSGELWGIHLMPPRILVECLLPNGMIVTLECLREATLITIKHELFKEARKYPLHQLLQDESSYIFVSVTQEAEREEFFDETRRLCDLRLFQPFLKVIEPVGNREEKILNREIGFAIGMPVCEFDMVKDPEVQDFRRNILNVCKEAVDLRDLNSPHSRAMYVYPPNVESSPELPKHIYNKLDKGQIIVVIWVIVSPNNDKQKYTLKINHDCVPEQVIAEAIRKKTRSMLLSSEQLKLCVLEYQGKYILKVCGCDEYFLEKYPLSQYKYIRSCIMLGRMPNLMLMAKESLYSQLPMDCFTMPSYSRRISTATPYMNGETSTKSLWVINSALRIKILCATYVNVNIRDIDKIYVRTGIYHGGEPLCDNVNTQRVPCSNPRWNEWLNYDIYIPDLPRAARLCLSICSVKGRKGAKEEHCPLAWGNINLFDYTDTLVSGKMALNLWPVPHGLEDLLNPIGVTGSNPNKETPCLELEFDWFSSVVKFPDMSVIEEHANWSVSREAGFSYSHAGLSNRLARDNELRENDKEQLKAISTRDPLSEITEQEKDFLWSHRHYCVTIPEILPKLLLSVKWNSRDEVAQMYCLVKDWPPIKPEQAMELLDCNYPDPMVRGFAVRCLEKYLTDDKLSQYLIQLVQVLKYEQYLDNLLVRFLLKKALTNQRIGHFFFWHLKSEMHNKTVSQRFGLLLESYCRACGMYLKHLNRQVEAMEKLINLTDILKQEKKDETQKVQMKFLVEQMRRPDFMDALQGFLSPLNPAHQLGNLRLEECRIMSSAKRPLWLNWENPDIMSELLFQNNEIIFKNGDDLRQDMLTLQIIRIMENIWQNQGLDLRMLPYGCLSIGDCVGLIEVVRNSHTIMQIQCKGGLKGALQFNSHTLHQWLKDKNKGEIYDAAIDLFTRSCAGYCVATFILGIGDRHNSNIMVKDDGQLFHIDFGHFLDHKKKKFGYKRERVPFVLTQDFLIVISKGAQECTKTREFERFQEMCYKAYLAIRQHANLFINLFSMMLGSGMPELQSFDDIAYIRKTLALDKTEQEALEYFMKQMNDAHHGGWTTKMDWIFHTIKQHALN
Sequence of Phosphatidylinositol 4-kinase beta (Homo sapiens) (Q9UBF8 2-816 limits assumed): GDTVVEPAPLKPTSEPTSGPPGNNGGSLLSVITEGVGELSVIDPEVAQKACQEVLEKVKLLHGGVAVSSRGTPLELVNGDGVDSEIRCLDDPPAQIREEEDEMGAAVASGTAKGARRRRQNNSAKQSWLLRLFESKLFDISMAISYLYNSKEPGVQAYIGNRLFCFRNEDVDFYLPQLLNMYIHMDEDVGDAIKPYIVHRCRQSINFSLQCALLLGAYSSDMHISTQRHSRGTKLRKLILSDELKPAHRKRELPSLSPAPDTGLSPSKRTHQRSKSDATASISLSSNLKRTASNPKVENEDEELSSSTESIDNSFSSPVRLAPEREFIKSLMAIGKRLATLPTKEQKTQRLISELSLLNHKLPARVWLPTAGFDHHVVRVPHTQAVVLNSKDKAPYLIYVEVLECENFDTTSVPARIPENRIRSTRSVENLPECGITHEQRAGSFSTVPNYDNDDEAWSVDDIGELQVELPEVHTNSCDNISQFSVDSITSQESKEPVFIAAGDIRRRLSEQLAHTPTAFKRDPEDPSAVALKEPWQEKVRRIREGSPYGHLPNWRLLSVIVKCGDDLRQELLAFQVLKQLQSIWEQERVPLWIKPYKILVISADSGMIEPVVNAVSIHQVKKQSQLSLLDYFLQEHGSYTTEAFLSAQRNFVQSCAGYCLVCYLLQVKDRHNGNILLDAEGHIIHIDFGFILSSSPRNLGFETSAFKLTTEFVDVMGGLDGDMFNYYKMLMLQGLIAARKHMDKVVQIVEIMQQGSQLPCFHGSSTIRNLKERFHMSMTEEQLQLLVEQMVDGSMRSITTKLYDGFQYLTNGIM
Sequence of Mitogen-activated protein kinase 3 (Homo sapiens) (P27361 whole entry): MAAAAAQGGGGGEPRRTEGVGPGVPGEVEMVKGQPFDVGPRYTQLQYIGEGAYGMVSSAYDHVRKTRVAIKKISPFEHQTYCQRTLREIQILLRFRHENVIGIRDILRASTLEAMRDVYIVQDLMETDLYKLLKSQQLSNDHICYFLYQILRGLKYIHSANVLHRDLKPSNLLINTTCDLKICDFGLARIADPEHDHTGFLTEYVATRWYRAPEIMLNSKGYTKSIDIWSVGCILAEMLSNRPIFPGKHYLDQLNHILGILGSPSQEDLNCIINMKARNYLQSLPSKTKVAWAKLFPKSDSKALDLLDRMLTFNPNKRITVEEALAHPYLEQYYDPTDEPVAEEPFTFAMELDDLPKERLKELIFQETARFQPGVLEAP
Sequence of Sphingosine kinase 1 (Homo sapiens) (Q9NYA1 whole entry): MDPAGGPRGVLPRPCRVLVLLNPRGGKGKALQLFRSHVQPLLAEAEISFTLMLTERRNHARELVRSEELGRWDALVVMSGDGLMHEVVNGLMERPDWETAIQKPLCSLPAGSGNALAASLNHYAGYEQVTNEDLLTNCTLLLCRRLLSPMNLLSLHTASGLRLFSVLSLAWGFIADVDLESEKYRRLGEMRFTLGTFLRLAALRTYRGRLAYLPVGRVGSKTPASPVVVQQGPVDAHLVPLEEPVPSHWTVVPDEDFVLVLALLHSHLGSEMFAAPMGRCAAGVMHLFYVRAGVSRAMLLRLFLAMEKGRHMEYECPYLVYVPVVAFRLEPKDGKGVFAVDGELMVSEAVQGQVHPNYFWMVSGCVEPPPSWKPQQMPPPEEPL
Sequence of Mitogen-activated protein kinase 14 (Homo sapiens) (Q16539 whole entry): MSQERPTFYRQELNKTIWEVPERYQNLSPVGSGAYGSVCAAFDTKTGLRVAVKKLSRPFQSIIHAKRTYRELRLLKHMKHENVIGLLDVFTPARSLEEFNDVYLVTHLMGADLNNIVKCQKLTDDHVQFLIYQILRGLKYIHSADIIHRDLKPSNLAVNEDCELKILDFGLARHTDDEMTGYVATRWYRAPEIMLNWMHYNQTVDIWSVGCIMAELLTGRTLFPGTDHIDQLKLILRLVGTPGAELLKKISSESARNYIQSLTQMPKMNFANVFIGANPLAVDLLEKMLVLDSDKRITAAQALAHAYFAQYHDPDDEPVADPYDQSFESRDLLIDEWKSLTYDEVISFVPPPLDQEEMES

A word on the inhibition: it is the change of the read-out against control, counted positive when it falls. As to `Nc1nccc(-c2c(-c3ccc(F)cc3)ncn2C2CCNCC2)n1`, the inhibition in experiment [1] is 1.29% and 5.05%; in experiment [2] it was -1.41% and 0.32%; in experiment [3], -1.34% and 0.18%; in experiment [4] it was 1.49% and -1%; in experiment [5], -0.09% and 0.83%; in [6], -3.2% and 3.79%. For the same molecule, the inhibition in [7] was 1.34% and 1.58%; in experiment [8], -0.68% and 4.92%; in experiment [9], 6.51% and 6.41%; in [10] it was 0.69% and 2.98%; in [11] it was -2.46% and -0.82%; in experiment [12], -0.52% and 0.67%.

`O=C(O[C@H]1CN[C@H](C#Cc2cc3ncnc(Nc4ccc(OCc5cccc(F)c5)c(Cl)c4)c3s2)C1)N1CCOCC1`: the inhibition is 5.48% in [1]; -1.6% in experiment [2]; -1.95% in experiment [3]; 3.55% in experiment [13]; 7.34% in experiment [14]; 5.95% in [15]. The inhibition in [16] was 5.11%; in [17] it was 1.84%; in experiment [18] it was 6.02%; in [19], 3.76%; in experiment [20] it was 3.47%; in experiment [4], -2%. Besides, the inhibition was 0.44% in [5]; 4.94% in experiment [6]; 26.9% in [7]; 3.37% in [8]; 15.8% in [9]; -0.81% in experiment [10]. Further, the inhibition in experiment [11] stood at 1.44%; in experiment [12] it was 0.99%.

Consider `Cc1cc(O)cc(C)c1/C=C/c1cncc(C(N)=O)c1`, for which the inhibition was 2.77% in [1]; 1.7% in experiment [2]; 1.04% in experiment [3]; 4.9% in [13]; 6.5% in experiment [14]; 0.52% in [15]. Besides, the inhibition is 0.8% in experiment [16]; 2.3% in [17]; 1.36% in experiment [18]; 1.1% in experiment [19]; 1.72% in experiment [20]; -2.4% in experiment [4]. For the same molecule, the inhibition is -0.6% in experiment [5]; 0.88% in [6]; 3.67% in experiment [7]; 0.87% in experiment [8]; 2.16% in [9]; 0.44% in [10]. The inhibition in [11] was -1.46%; in experiment [12] it was -0.95%.

For `NC(=O)c1ccc2c(-c3ccnc(NCCCO)n3)c(-c3ccc(F)cc3)nn2c1`, the inhibition in experiment [1] was 8.87%; in experiment [2], 1.36%; in [3], 1.23%; in experiment [13], 74.9%; in experiment [14], 86.4%; in experiment [15], 49.5%. Further, the inhibition in experiment [16] was 68.7%; in [17] it was 1.5%; in [18] it was 6.27%; in [19] it was 2.09%; in experiment [20] it was 3.04%; in experiment [4], -2.08%. Also, the inhibition in [5] was -2.11%; in [6] it was 2.83%; in experiment [7], 6.09%; in experiment [8], 2.78%; in experiment [9], 6.2%; in [10] it was -2.18%. In addition, the inhibition in experiment [11] is 3.6%; in experiment [12] it was -2.85%.

For the molecule `O=C(Nc1n[nH]c2nnc(-c3cccnc3)cc12)C1CC1`, the inhibition in [1] was 0.8%; in [2], -0.02%; in [3], -4.68%; in experiment [13], -0.2%; in [14], -1.37%; in experiment [15], 0.57%. The inhibition was 2.39% in experiment [16]; -0.07% in experiment [17]; 5.16% in experiment [18]; 0.25% in experiment [19]; 3.03% in [20]; -1.16% in experiment [4]. Moreover, the inhibition in experiment [5] was -0.28%; in experiment [6], 0.13%; in [7], 1.26%; in [8], 1.05%; in experiment [9], 1.67%; in experiment [10], -1.26%. Further, the inhibition in experiment [11] worked out at 3.04%; in experiment [12], 1.36%.

Turning to `COc1cc(N2CCN(C(C)C)CC2)ccc1Nc1nc(Nc2cccc3ncccc23)c2cc[nH]c2n1`, the inhibition was 0.21% in [1]; -0.27% in experiment [2]; 1.83% in [3]; 1.44% in [13]; 2.03% in [14]; -0.29% in [15]. In addition, the inhibition is 0.54% in [16]; -1.75% in [17]; -2.15% in experiment [18]; -0.18% in [19]; -0.51% in [20]; -1.39% in [4]. Besides, the inhibition in [5] was -1.2%; in [6], -0.92%; in experiment [7] it was 1.96%; in experiment [8], -1.65%; in experiment [9], 4.18%; in experiment [10] it was 5.9%. Further, the results for the inhibition in experiment [11] and in [12] were -2.85% and 0%, respectively.

In the case of `N#Cc1cccc(Nc2ncc(-c3ccccc3)o2)c1`, the inhibition was 4.14% in experiment [1]; -0.78% in experiment [2]; 0.7% in experiment [3]; 2.24% in experiment [13]; 3.69% in experiment [14]; 1.51% in experiment [15]. Besides, the inhibition in experiment [16] was 5.93%; in experiment [17], -0.16%; in experiment [18] it was 2.33%; in [19], 3.74%; in experiment [20], 1.79%; in experiment [4] it was -1.82%. The inhibition was 0.42% in experiment [5]; 0.88% in experiment [6]; -1.04% in experiment [7]; -0.63% in [8]; -0.04% in [9]; -0.3% in experiment [10]. The inhibition in [11] was -1.82%; in experiment [12] it was 1.65%.

The record behind these values is ChEMBL document CHEMBL1961873, “Compounds: GSK PKIS; Assays: Nanosyn kinase panel” (2012).
